Reference: article PMC9574860, “Chemical Toolkit for PARK7: Potent, Selective, and High-Throughput” (Journal of Medicinal Chemistry, 2022)
The whole screen tested about 7,900 compounds, of which about 400 (5.1%) showed an effect of 50% or more. For the sample, strong results were picked, then their nearest neighbours and some compounds at random.

molecular target: Parkinson's disease protein 7 (PARK7/DJ1) (human, UniProt Q99497); assay: primary screen, percent inhibition; read as competition with a fluorescent probe by fluorescence polarization; higher = more effect of the substance; details: 100 µM
Sequence (Q99497 whole entry, looked up, the tested form may be a part): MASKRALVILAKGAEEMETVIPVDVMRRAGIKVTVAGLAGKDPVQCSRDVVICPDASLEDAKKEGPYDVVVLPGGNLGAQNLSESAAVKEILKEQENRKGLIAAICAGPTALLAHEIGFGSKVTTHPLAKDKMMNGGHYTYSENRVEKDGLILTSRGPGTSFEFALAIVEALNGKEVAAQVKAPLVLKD
Procedure, shortened: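 Covalent fragments at 100 μM final were incubated 2 h with 0.2 μM PARK7, then 20 nM probe JYQ-107 added for a further 2 h. Fluorescence polarization read at 480/520 nm; relative FP loss versus reference controls gave remaining enzyme activity.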

SMILES	Inhibition % [%]
CC(=O)N1c2ccc(C(=O)CCl)cc2CC1C (stereo not shown)	5.96
CCCC(NC(=O)CCl)c1ccccc1 (stereo not shown)	14.5
O=C(CCl)Nc1ccc2c(c1)OCCCO2	57.7
O=C(CCl)Nc1ccc(OCc2ccccc2)cc1	28.9
CCN(C(=O)CCl)c1ccccc1	44.6
N#CC(=Cc1ccccc1)C(=O)O	0.493
COc1ccc(S(=O)(=O)N(C)C)cc1NC(=O)CCl	20.4
NC(=O)c1csc(C(=O)CCl)c1	101
CN1Cc2cc(C(=O)CCl)ccc2NC1=O	11.5
Cc1cccc(OCCNC(=O)CCl)c1	12.5
Cc1cc(C=C(C#N)C(=O)O)c(C)n1CC1CCCO1 (stereo not shown)	11.7
C=CC(=O)N(C)Cc1cc2ccccc2o1	5.57
O=C(CCl)Nc1ccc(C(=O)O)cc1	25.9
Cl.Nc1cccc2cc(S(=O)(=O)F)ccc12	65.6
COC(=O)c1cccc(S(=O)(=O)F)n1	7.02
CC(C)(C)Nc1cc(F)c(S(=O)(=O)F)cc1N	7.67
C=CC(=O)N1CCC(C(=O)O)(c2ccccc2)CC1	2.37
N#Cc1ccc2cc[nH]c2n1	68.4
C=CC(=O)NCCN1C(=O)Cc2ccccc21	11
CNC(=O)Cn1nc(-c2ccc(F)cc2)oc1=O	16.9
CN(CCC1CCOCC1)c1nc2ccccn2c1C#N	5.08
O=C(CCl)NCc1cccc(Oc2ccccc2)c1	22.5

SMILES	Inhibition % [%]
CN(C)S(=O)(=O)c1ccc(NC(=O)CCl)cc1	84.2
CC(c1ccccc1)N(C)C(=O)CCl (stereo not shown)	98.5
Fc1ccccc1OCC1CO1 (stereo not shown)	54.7
C=CC(=O)N1CCC(NC(C)=O)(c2nc(C)cs2)C1 (stereo not shown)	5.8
C=CC(=O)NCCC1CCOC1 (stereo not shown)	4.58
COc1cccc(NC(=O)CCCl)c1	11.2
O=C1CCC(CC(=O)Nc2cccc(S(=O)(=O)F)c2)CC1	98.3
Cc1cccc(N(Cc2ccccc2)C(=O)CCl)c1	9.42
O=C(CCl)Nc1ccc2c(c1)OC1(CCCCC1)O2	93.3
COc1cc(C=C(C#N)C(N)=O)ccc1OC(C)C	4.85
OB(O)c1cccc2c1OCCC2	4.89
O=C(N1CCc2[nH]c3ccc(F)cc3c2C1)n1ccnc1	36.3
O=C(CCl)NCCc1cccs1	31.1
C=CC(=O)NC1(c2ccc(C(F)(F)F)cc2)CC1	6.09
C=CC(=O)NC1CCOC2(CCSC2)C1 (stereo not shown)	6.26
C=CC(=O)NCc1cnn2ccccc12	19.8
C=CC(=O)Nc1cccc(OC(F)F)c1	4.3
CC(=O)NCCc1cc(C(=O)CCl)ccc1F	83.3
CCN(Cc1ccc2c(c1)OCO2)C(=O)CCl	9.14
CCOC(=O)N1CCN(C(=O)CCl)CC1	67.8
N#Cc1ncccc1S(N)(=O)=O	6.94
C=CC(=O)N1CCSC2(CCC2)CC1	10.9

SMILES	Inhibition % [%]
C=CC(=O)N(Cc1cncs1)C1CCN(C(C)=O)CC1	5.13
O=C(NCC1CCC(O)C1)c1cc(B(O)O)ccc1F (stereo not shown)	1.49
C=CC(=O)N1CCCc2[nH]c3ccc(F)cc3c2C1	71.3
N#CC(=Cc1ccncc1)C(=O)Nc1cccc(Cl)c1	10.5
C=CC(=O)NCC1(C)CCOCC1	4.38
Cc1coc(B2OC(C)(C)C(C)(C)O2)c1	4.69
CC(C)(C)OC(=O)c1cc2ccc(B3OC(C)(C)C(C)(C)O3)cc2[nH]1	7.8
CN(C)S(=O)(=O)c1ccc2c(c1)CCCN2C(=O)CCl	8.14
COc1ccc(NC(=O)CCCl)cc1	4.56
C=CC(=O)N1CCOC(C)(C(F)F)C1 (stereo not shown)	7.7
Cc1cccc(OCCNC(=O)n2ccnc2)c1	92.6
CN1CCN(CCCCl)CC1.Cl.Cl	9.44
CC1(C)OB(c2cccc3c2CCC3)OC1(C)C	3.3
CN(C(=O)CCl)C1CCCCC1	92.5
CN(CC1CC1)C(=O)CCl	50.3
CC(C)NC(=O)C(C#N)=Cc1cccc(O)c1	19.6
CCCC(=O)NC1CCCN(c2ccc(C#N)nc2)C1 (stereo not shown)	5.26
O=C(CCl)N1CCN(S(=O)(=O)c2ccccc2)CC1	8.48
Cc1ccc(-n2cc(SC(=O)N(C)C)cn2)cc1	6.2
Cc1noc(C2CCN(Cc3cc(C#N)n(C)c3)C2)n1 (stereo not shown)	6.79
C=CC(=O)NC(CO)C1CCCO1 (stereo not shown)	6.87
O=C(NCCC(=O)N1CCCCC1)c1cc(S(=O)(=O)F)c[nH]1	5.43

SMILES	Inhibition % [%]
N#Cc1ncccc1N1CCc2ccccc2C1	26.9
Cc1ccc(Cc2cnc(NC(=O)CCl)s2)cc1	7.26
COc1cc(OC)c(OC)cc1CS	63.9
CC=C(C#N)c1ccc2c(c1)OCO2	12.1
O=C(CCl)Nc1ccc2c(c1)C(=O)c1ccccc1C2=O	2.08
CC1(C)OB(c2cncc(F)c2)OC1(C)C	4.04
C=CC(=O)Nc1ccc(S(=O)(=O)N2CCCC2)cc1	8.4
Sc1ncccc1Cl	2.79
O=C(C1CCOCC1)N1CCOC(CS(=O)(=O)F)C1 (stereo not shown)	13.3
Cc1cc(B2OC(C)(C)C(C)(C)O2)on1	27.5
C=CC(=O)N1CCOCC1c1cccn1C (stereo not shown)	7.42
Cl.O=C(CCl)Nc1ccc(CN2CCOCC2)cc1	40.1
Cl.O=C(CCl)NCCc1cccc2cccnc12	30.3
C=CC(=O)N1CCCN(C(=O)c2ccco2)CC1	1.97
CC1(C)OB(c2cccc(CN3CCOCC3)c2)OC1(C)C.Cl	25.8
O=C(CCl)c1ccns1	95.1
CCc1nc(C(C#N)=Cc2cnn(C)c2)sc1C	2.61
C=CC(=O)N1C[C@H](F)C[C@H]1C(=O)N1CCOCC1	10.5
C=CC(=O)NC1C(C)C(OC)C12CCC2 (stereo not shown)	50
